Drawing on PubChem BioAssay AID1210 (NMMLSC, 2008), this text covers inhibition for 17 molecules.

SMILES strings stand for the structures. Calls of active or inactive are those of the source.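 How the source made its calls: active means blocks over 70% of labeled estradiol binding at 10 µM, or over a set limit at 100 nM; inactive means the rest.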

A word on the inhibition: it is how much of the control response was suppressed.

Sequence of Estrogen receptor beta (Homo sapiens) (Q92731 whole entry, looked up): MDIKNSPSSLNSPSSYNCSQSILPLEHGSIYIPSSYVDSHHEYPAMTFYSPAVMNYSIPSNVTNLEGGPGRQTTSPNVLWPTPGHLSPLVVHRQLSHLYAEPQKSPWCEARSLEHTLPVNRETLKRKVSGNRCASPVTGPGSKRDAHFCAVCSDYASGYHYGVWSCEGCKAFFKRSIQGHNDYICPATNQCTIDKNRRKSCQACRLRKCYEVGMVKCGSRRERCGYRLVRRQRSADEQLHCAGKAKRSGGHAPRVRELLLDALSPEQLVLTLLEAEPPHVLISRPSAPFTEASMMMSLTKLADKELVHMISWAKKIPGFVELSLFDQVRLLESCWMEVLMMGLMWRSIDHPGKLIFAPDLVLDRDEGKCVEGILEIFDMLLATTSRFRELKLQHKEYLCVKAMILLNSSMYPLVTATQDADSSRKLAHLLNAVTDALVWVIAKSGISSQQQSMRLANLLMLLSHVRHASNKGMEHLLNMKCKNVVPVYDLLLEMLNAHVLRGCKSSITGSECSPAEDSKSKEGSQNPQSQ

This assay addresses Estrogen receptor beta (Homo sapiens) (UniProt Q92731). Kind of assay: ERbeta ligand binders by competition, primary screen, cell-based, Cos7 ERbeta-GFP, flow cytometry (AID 1210).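 Further: 0% = DMSO vehicle wells and 100% = complete loss of labeled estradiol signal.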 Particulars: fluorescent estrogen binding, at 10 µM, stronger effect = higher value. On the technique in general: A flow cytometer gives signals particle by particle.
Consider `COc1nc(-c2ccc(Cl)cc2)ccc1-c1noc(-c2ccco2)n1`, for which the inhibition is 72% (active).

For `CN1C(=O)CC(C(=O)O)SC1=Nc1cc(Cl)c(O)c(Cl)c1` (configuration not stated), the inhibition was 48% (inactive).

Take `O=Cc1ccc2oc3nc4n(c(=O)c3c(=O)c2c1)CCCS4`: the inhibition was 15% (inactive).

Regarding `Cc1c2cc(O)c(=O)cc-2oc2cc(O)c(O)cc12`, the inhibition is 67% (inactive).

With `O=C(O)c1cc(-c2ccc(O)cc2)nc2ccccc12`, the inhibition is 57% (inactive).

As to `CCOC(=O)C1CCCN(C(=O)c2ccc(CS(=O)(=O)c3ccc(C)cc3)o2)C1` (configuration not stated), the inhibition was 55% (inactive).

For `Cc1ccc(NC(=O)CSc2nnnn2-c2ccc3c(c2)OCO3)cc1C`, the inhibition was 32% (inactive).

In the case of `Oc1ccccc1-c1nnc(SCCN2CCOCC2)n1Cc1ccccc1`, the inhibition is 32% (inactive).

For `CCc1ccc2[nH]c(=O)c(CN(Cc3ccc4c(c3)OCO4)C(=O)c3ccco3)cc2c1`, the inhibition was 13% (inactive).

As to `CN(C)c1ccc(N=Cc2ccco2)cc1`, the inhibition was 47% (inactive).

Consider `O=C(c1cc2sccc2n1Cc1ccccc1)N1CCc2ccccc21`, for which the inhibition was 42% (inactive).

Regarding `O=C1c2ccccc2C(=O)N1CCCc1nc2ccccc2c(=O)n1CCCn1ccnc1`, the inhibition was 61% (inactive).

Regarding `COc1ccc(-c2nc3ccc([N+](=O)[O-])cc3o2)cc1`, the inhibition was 36% (inactive).

For the molecule `O=c1oc2ccccc2cc1-c1ccc(O)cc1O`, the inhibition was 42% (inactive).

Turning to `CCCCCc1nnc(NC(=O)Cc2cccs2)s1`, the inhibition is 18% (inactive).

Consider `O=C(COC(=O)CCC(=O)c1cccs1)NCc1ccco1`, for which the inhibition was 54% (inactive).

For the molecule `O=S(=O)(NCCc1csc(-c2cccnc2)n1)c1ccc(Cl)s1`, the inhibition was 69% (active).
